Source: PubChem BioAssay (several laboratories)
Shown are actives, neighbours in structure and some others; about 2.2% of the full set was active somewhere.
V-ATPase pHluor: regulators of yeast V-ATPase proton pumping, primary screen, pHLuorin cytosolic pH fluorescence; S. cerevisiae; response, % at 10 µM; actives 0.37% (n = 350,000); in the data active = response mostly above about 7.3%, no sharp cut-off; inactive = mostly below about 5.4%; also: actives read high
m5-HT2A agonist: mouse Htr2a agonists via beta-arrestin recruitment, primary screen, cell-based, luminescence; AID 624169, 2012; CHO-K1 mHTR2A beta-arrestin complementation; percent of 30 µM serotonin response; actives 0.66% (n = 360,000); activation, % at 7.6 µM; 5-hydroxytryptamine receptor 2A (Mus musculus), P35363;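 active = activation above a run cutoff, the mean activation of all tested compounds plus 3 SD, cut at about 14% in these data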;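 also: 0% = plate median of compound wells and 100% = 30 µM serotonin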
Granule exo inh: LAMP-1 surface exposure blockers, TALL-104 cells – cell-based, flow cytometry, MLPCN library, primary screen | TALL-104 LAMP-1 surface exposure; cells stimulated with thapsigargin and PMA | inhibition, % at 10 µM | actives 0.66% (n = 360,000) | AID 651702, 2012;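 active = inhibition above about 55%, limit read from the data; inconclusive = no clear call, values can overlap the other calls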
MEX-5 binding: MEX-5 zinc finger RNA-binding disruptors – biochemical, C. elegans, fluorescence polarization, MLPCN library, primary screen | Zinc finger protein mex-5 (Caenorhabditis elegans), Q9XUB2 | MEX-5/FITC-TCR2 RNA binding; stronger effect = lower value | activity score (negative = inhibition of binding), % at 10 µM | actives 0.38% (n = 300,000) | AID 1832, 2009;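 active = inhibition past about -25% in most replicates, and total fluorescence under double the plate's negative control median, limit read from the data; inconclusive = replicates evenly split on the limit, or fluorescence at least double controls; inactive = too little inhibition in most replicates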;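 also: 0% = DMSO and -100% = 5 µM competing unlabeled TCR2 RNA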
VLA-4 inh: inhibition in human VLA-4 binding assay, primary screen, VLA-4 allosteric modulator project, MLPCN library, flow cytometry, VLA-4 expressing cells. ligand binding flow cytometry. actives 0.2% (n = 330,000). inhibition, % (about 7 µM as worked out from the volumes in the protocol). AID 2557, 2010; in the data active = inhibition above about 50%
Target sequence (P13612 whole entry, looked up): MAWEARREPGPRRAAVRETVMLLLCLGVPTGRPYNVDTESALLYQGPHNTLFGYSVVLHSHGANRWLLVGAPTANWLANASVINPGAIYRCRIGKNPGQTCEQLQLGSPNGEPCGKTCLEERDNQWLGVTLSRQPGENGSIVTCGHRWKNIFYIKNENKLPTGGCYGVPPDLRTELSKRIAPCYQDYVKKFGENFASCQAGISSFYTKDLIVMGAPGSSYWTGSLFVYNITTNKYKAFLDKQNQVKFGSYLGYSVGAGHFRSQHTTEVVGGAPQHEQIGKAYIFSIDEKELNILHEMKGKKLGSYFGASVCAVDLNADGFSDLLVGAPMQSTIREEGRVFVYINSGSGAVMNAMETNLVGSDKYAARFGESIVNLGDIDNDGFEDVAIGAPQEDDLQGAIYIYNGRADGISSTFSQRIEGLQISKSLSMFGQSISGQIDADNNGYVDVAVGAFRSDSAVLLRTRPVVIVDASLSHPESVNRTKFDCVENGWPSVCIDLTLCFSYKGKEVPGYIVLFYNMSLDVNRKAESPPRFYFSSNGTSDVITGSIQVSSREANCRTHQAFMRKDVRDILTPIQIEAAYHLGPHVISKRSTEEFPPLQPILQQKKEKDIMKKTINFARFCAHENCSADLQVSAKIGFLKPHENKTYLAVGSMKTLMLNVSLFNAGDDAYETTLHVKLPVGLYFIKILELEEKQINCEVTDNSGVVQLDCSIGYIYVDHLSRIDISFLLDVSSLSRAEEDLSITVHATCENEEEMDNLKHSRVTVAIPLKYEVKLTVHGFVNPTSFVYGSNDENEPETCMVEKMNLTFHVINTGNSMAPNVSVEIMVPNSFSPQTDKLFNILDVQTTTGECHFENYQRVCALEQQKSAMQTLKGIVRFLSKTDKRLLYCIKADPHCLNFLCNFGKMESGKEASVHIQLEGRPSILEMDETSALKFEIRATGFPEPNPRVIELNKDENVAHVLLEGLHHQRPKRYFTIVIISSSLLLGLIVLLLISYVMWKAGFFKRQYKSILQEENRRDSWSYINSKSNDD
GASC-1 inh: inhibitors of GASC-1 histone demethylase, primary screen, biochemical, fluorescence, DELFIA europium | actives 0.069% (n = 330,000) | inhibition, % at 2.35 µM | AID 2099, 2009 | Lysine-specific demethylase 4C (Homo sapiens), Q9H3R0 | GST-JMJD2C(1-420) H3K9me3 demethylation;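 active = more than half of a compound's replicate wells show inhibition beyond 50%, single wells judged on their own value; inconclusive = some, but no more than half, of replicates pass 50% inhibition; inactive = no replicate passes 50% inhibition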;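 also: signal counts dimethyl H3K9 product captured on neutravidin plate; 0% = median of DMSO wells and 100% = 0.3 times that DMSO median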
OPRM1 ag: OPRM1 agonists via beta-arrestin recruitment, confirmation, counter-screen for mouse HTR2A agonist project, cell-based, luminescence, single concentration; shares compounds with m5-HT2A agonist; U2OS OPRM1 beta-arrestin PathHunter; DMSO 0%, DAMGO 9.3 µM 100%; activation, % at 9.3 µM; actives 5.3% (n = 2,300); AID 624380, 2012;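 active = mean activation above the mean of DMSO-only wells plus 3 SD, cut at about 0.5% in these data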
HTR2A ag conf: mouse HTR2A agonists, beta-arrestin recruitment, confirmation, cell-based, luminescence, CHO-K1 PathHunter, triplicate | shares compounds with m5-HT2A agonist | DMSO 0%, 30 µM serotonin 100% | activation, % at 7.6 µM | actives 19% (n = 2,300);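 active = mean activation across triplicates above the hit threshold derived in the original primary screen, cut at about 15% in these data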
The depositor's hits bear a star; u = inconclusive; x = not tested or not shown.

SMILES	V-ATPase pHluor	m5-HT2A agonist	Granule exo inh	MEX-5 binding	VLA-4 inh	GASC-1 inh	OPRM1 ag	HTR2A ag conf
c1ccc(-c2nnc(-c3ccccn3)s2)nc1	-0.8	3.7	-11.0	-6.4	3.2	1.1	x	x
CCCCn1c(N)c(N(CCOC)C(=O)CCNC(=O)c2ccc(Br)cc2)c(=O)[nH]c1=O	2.6	1.5	-2.8	-0.1	19.3	-8.9	x	x
O=C(Oc1ccccc1)c1cccc2cccc(C(=O)Oc3ccccc3)c12	3.2	x	x	-1.4	x	5.3	x	x
Nc1cccc2c(O)cccc12	2.8	-2.8	22.9	0.9	14.9	9.9	x	x
COC(=O)Cn1cnc2c(oc3ccccc32)c1=O	-2.9	3.3	-8.1	-0.7	8.1	-7.0	x	x
O=c1[nH]c2cc(NCCO)c([N+](=O)[O-])cc2[nH]1	7.8	-2.8	-0.4	-3.6	-7.6	-1.1	x	x
COc1cc(NC(=NS(=O)(=O)c2ccccc2)c2ccccc2)ncn1	-1.5	-1.5	4.5	x	x	x	x	x
COC(=O)c1ccc2c(=O)n(Cc3ccc(C(=O)NCCCN4CCC(C)CC4)cc3)c(=S)[nH]c2c1	3.3	3.9	1.3	2.6	-6.9	-1.7	x	x
CCOc1ccc(S(=O)(=O)N2CCN=C2c2ccccc2)cc1	-0.2	1.4	-1.8	0.7	2.0	-10.7	x	x
COc1ccc(N(CC(=O)Nc2ccc(OC)c(OC)c2)S(=O)(=O)c2ccccc2)cc1Cl	-3.5	-7.6	31.8	-3.0	16.7	-1.2	x	x
Cc1ccc(S(=O)(=O)N(C)C)cc1NC(=O)c1cc(-c2ccco2)nc2ccccc12	1.6	3.7	2.2	2.6	6.9	2.8	x	x
COc1ccc(C(CNC(=O)c2ccccc2C)N2CCCC2)cc1 (stereo not given)	-4.8	30.7*	-0.3	-2.5	3.4	0.5	-0.6	-0.9
Nc1ncc(C(=O)O)c(-c2ccccc2)n1	3.4	-2.6	-2.8	x	x	x	x	x
Cc1nc2c3cnn(-c4ccccc4)c3ncn2n1	-1.6	-2.1	-2.0	0.2	-6.1	-0.1	x	x
O=C(NC1CCC(O)CC1)c1ccc(NS(=O)(=O)c2cccc([N+](=O)[O-])c2)cc1 (stereo not given)	-0.9	15.3*	6.5	x	-6.9	-4.9	-0.5	-4.0
CCOC(=O)Cc1nnc(NC(=O)C(CC)Sc2nncn2C)s1 (stereo not given)	0.8	14.4*	8.7	0.5	8.6	-6.6	-0.7	-3.7
CC1CC(C)CN(C(=O)CN2C(=O)NC3(CCCCCCC3)C2=O)C1 (stereo not given)	-1.8	0.6	1.2	x	13.0	-2.2	x	x
Cc1ccc(CNC(=O)C2CCN(S(=O)(=O)c3ccc(Br)s3)CC2)cc1	-1.9	-3.2	23.8	-0.1	2.9	2.4	x	x
C=CCOc1cccn2c(N(C)C(=O)c3ccccc3F)c(CC)nc12	x	15.7*	-3.3	x	x	x	-0.3	-2.4
Cc1ccc2c(c1)C(c1ccccc1)N(C(=O)c1ccc(Br)o1)CC(=O)N2 (stereo not given)	-2.6	19.2*	-6.8	0.9	-0.8	0.6	-0.5	-3.1
COc1cccc(C(O)c2nc(/C=C/c3ccccc3)cs2)c1 (stereo not given)	x	-10.4	-7.2	x	x	x	x	x
O=C(CCN1C(=O)c2cccc3cccc(c23)C1=O)NCc1ccco1	-0.3	15.5*	-2.2	-0.2	8.1	-5.5	-0.5	-1.6
COC(=O)[C@H](Cc1ccc(O)cc1)NC(=O)Cn1cnc2c(OCc3ccccc3)ncnc21	-2.4	14.7*	-1.5	x	7.8	x	x	-3.1
O=[N+]([O-])c1ccc(OCC(O)CN2CCN(c3ccccc3F)CC2)cc1 (stereo not given)	2.4	19.9*	6.3	1.1	-3.1	-2.4	-0.5	46.0*
CCC1=C(OC(=O)N(CC)CC)N2C(=O)OC(=NCC3CC3)[C@]2(Cc2ccccc2)[C@H]2C1=CC[C@H]1C(=O)N(CC)C(=O)[C@H]12	-0.3	17.6*	0.9	-3.8	20.2	0.1	0.9*	3.7
SMILES	V-ATPase pHluor	m5-HT2A agonist	Granule exo inh	MEX-5 binding	VLA-4 inh	GASC-1 inh	OPRM1 ag	HTR2A ag conf
COc1cc(CN2CCN(Cc3c[nH]c4ccccc34)CC2CCO)cc(OC)c1 (stereo not given)	-3.3	19.4*	15.1	0.4	4.6	7.8	-0.5	4.8
Cc1cccc(N2C(=O)C3C4C=CC(C4)C3C2=O)c1 (stereo not given)	3.8	21.6*	-1.6	0.7	12.2	53.6*	-0.4	-0.5
Cc1cc(=O)oc2cc(OCC(=O)N3CC[C@@]4(O)CCCC[C@H]4C3)ccc12	3.1	6.5	-0.6	2.1	-13.1	4.3	x	x
O=C(CN1C(=O)c2cccnc2Oc2ccc(Cl)cc21)N1CCOCC1	0.2	14.4*	-8.6	1.6	-7.3	-5.0	-0.4	2.3
Cc1nc2ccccc2c(=O)n1-c1ccc(NS(=O)(=O)c2ccccc2)cc1	8.2	14.9*	9.3	-2.7	-4.3	u	-0.5	-1.9
CC1=CC=CN2CC(O)CN=C12 (stereo not given)	-2.8	28.4*	-3.2	-1.0	5.0	-0.8	-0.9	-2.7
Cc1cc(C)c(NC(=O)CN2C(=O)NC3(CCCc4ccccc43)C2=O)c(Cl)c1 (stereo not given)	-1.1	-1.4	3.5	-1.4	1.1	0.8	x	x
CCOc1ccccc1/C=C/c1onc(C)c1S(=O)(=O)N1CCC(C(=O)NC)CC1	-0.4	0.5	-4.5	-0.9	0.2	5.8	x	x
COC(=O)c1ccccc1NC(=O)CN1CCN(c2ccccn2)CC1	1.0	-0.7	-1.0	-0.8	-15.1	-4.3	x	x
Cc1cc(C)c2nc(N(CCCN(C)C)C(=O)c3ccc4c(c3)OCCO4)sc2c1	-1.4	-2.6	15.4	0.5	25.0	u	x	x
CCOC(=O)C(=CNc1ccc2c(c1)CCN2C(C)=O)C(=O)OCC	-2.6	19.2*	0.0	1.6	-1.6	-7.1	-0.4	8.3
CCOc1ccc(OCCN2CCCCC2)cc1	3.7	4.0	-5.0	-0.6	4.2	7.1	x	x
